An excerpt weighted towards active compounds, which were near 7.4% of everything screened.
ELG1 genotox: induces genotoxicity in HEK293T cells with luciferase-tagged ELG1 | AID 504466 | 330,000 compounds, 1.3% hits | Potency, µM (top dose mostly 46 µM), for the others: at the top dose activity change, positive = activation, hits mostly activators | HEK293T ELG1-luciferase reporter, luminescence, 16 h; also: % of control where 0% means no effect; nearly all actives have a fitted effect of over 60% in size
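Step 1: seed 2,000 HEK293T ELG1-luciferase cells per well. Step 2: add compound or DMSO, incubate 16 hr at 37 °C. Step 3: ONE-Glo, 30 min at room temperature, read luminescence.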
SMN2 splice up: SMN2 splice variant enhancement. Potency, µM (top dose mostly 46.1 µM), inactives show at the highest dose activity change, positive = activation, usual class: activators. HEK293 SMN2-luciferase splicing reporter, luminescence, 30-36 h. 210,000 compounds, 2.8% hits; also: % of control where 0% means no effect; nearly all actives have a fitted effect of over 55% in size
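HEK293 cells carry an SMN2 minigene-luciferase reporter in which exon 7 inclusion puts luciferase in frame. Cells were seeded at 2000 cells/well, attached for 10-12 hours, then exposed to compounds for 30-36 hours at 37C before ONE-Glo luminescence.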
FLuc modulator: inhibits or activates purified firefly luciferase, miR-21 counter-screen | P08659 | AID 588342 | purified FLuc, Km substrates, luminescence inhibition | Potency, µM (highest dose often 57.5 µM), inactives show at the highest dose activity change, negative = inhibition, actives largely listed as inhibitors | 360,000 compounds, 6.9% hits;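 also: plate controls were vehicle for no effect and reference inhibitor for full effect; nearly all actives have a fitted effect of over 55% in size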
Target sequence (P08659 whole entry, looked up): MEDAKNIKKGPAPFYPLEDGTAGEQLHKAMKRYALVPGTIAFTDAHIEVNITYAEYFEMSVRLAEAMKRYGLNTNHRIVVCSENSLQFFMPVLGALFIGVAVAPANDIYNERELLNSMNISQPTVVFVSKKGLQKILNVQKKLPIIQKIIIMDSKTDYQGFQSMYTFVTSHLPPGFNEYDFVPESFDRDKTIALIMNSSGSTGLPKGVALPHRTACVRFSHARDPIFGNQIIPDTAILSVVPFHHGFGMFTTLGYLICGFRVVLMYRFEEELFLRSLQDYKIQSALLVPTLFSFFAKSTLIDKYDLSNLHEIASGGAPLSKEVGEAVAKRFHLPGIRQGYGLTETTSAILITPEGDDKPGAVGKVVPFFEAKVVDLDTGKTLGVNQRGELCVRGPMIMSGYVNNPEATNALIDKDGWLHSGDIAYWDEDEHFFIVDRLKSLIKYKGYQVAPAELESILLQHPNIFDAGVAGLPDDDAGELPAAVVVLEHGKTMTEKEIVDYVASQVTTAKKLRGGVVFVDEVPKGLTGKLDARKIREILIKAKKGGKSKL
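Purified P. pyralis luciferase, 10 nM final, with Km-level 10 uM D-luciferin and 10 uM ATP in 50 mM Tris acetate pH 7.5, 10 mM Mg acetate, 0.01% Tween-20, 0.05% BSA; 6-point qHTS titration about 60 µM downward; luminescence read.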
NPC1 prom act: NPC1 promoter activation; Huh7 NPC1 promoter luciferase reporter, 24 h; Potency, µM (top dose mostly 9.22 µM), for inactives: at the top dose activation, hits mostly activators; 320,000 compounds, 2.4% hits; AID 485313; also: % of control where 0% means no effect; nearly all actives have a fitted effect of over 60% in size
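Quantitative HTS used a cell-based reporter: Huh7 cells stably bearing the NPC1 promoter upstream of luciferase were treated with compounds for 24 h, and promoter activation was read as luminescence.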
Rab9 promoter act: activators of Rab9 promoter. AID 485297. Huh7 Rab9 promoter-luciferase reporter, luminescence, 24 h. Potency, µM (titrated, usually from 9.22 µM), without a hit: top-dose activation, negative = inhibition, usual class: activators. 320,000 compounds, 2.8% hits; also: % of control where 0% means no effect; nearly all actives have a fitted effect of over 60% in size
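Measured in stably transfected Huh7 cells bearing a Rab9 promoter–luciferase construct: 24 h compound treatment at 37 °C, followed by luminescence detection.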
* marks the source's active call; other numbers are inactive results; [ ] = remark or other dose. Calls follow the shape of the dose curve; as a rule, active = well fitted curve in the direction sought with a large enough effect; inconclusive = small, poorly fitted or top-dose-only effect, or another doubt; inactive = no such curve, though single readings can be large; an effect the other way counts as inactive or inconclusive. Potency is read from the fitted curve at half-maximal effect.

O=C(CSc1nc2ncccc2[nH]1)NCc1ccco1 was read as ELG1 genotox 0%, FLuc modulator 5%, NPC1 prom act 3% and Rab9 promoter act -2%.
COc1ccc2c(c1)c1c(c(=O)n(Cc3ccccc3)c(=O)n1Cc1ccc(C)cc1)n2C was read as FLuc modulator -5%.
For Cc1ccc(C(=O)NCC(=O)OCCOc2ccccc2Cl)cc1 the results were ELG1 genotox 7%, FLuc modulator inconclusive, NPC1 prom act 3% and Rab9 promoter act 23%.
Screening CCOC(=O)c1cc(-c2ccccc2)n(-c2cccc(C(=O)N(CC)c3ccccc3)c2)c1C returned FLuc modulator -14%.
For CCn1cc(C(=O)NCc2ccc(Cl)cc2)c(=O)c2cc(S(=O)(=O)N3CCOCC3)ccc21 the results were ELG1 genotox -12%, SMN2 splice up -3%, FLuc modulator 3%, NPC1 prom act 0% and Rab9 promoter act 1%.
Screening O=C(Nc1ccccc1O)c1ccc2c(c1)C(=O)N(Cc1ccco1)C2=O returned ELG1 genotox -4%, FLuc modulator -3%, NPC1 prom act 1% and Rab9 promoter act 13%.
For Cc1nc2ncccn2c1-c1csc(NCc2ccco2)n1 the results were ELG1 genotox 16%, SMN2 splice up -24%, FLuc modulator -16%, NPC1 prom act 0% and Rab9 promoter act -8%.
`Cc1nn(C)cc1CNC(=O)Nc1ccc(Cl)c(Cl)c1` gave ELG1 genotox 13µM*, SMN2 splice up -22%, FLuc modulator 24µM*, NPC1 prom act 3.2µM* and Rab9 promoter act 2.5µM*.
`CCN(CC)c1ccc(/C=C(\C#N)c2nc(-c3cccs3)c(NC(C)=O)s2)cc1` gave ELG1 genotox -1%, FLuc modulator inconclusive, NPC1 prom act -7% and Rab9 promoter act -9%.
CC(=O)c1ccc(NC(=O)Nc2ccc3c(c2)N(C)C(=O)CS3)cc1 was read as ELG1 genotox -13%, SMN2 splice up -20%, FLuc modulator 24µM*, NPC1 prom act 0% and Rab9 promoter act 16%.
For Cc1nc2c(-c3ccccc3)c(C)[nH]n2c(=O)c1Cc1ccc(Br)cc1 the results were SMN2 splice up -43% and FLuc modulator -6%.
For Cc1ccc(N/C=C/C(=O)c2ccco2)c(O)c1 the results were ELG1 genotox 3.7µM*, FLuc modulator 0.76µM*, NPC1 prom act 3.2µM* and Rab9 promoter act 1.8µM*.
COc1ccc(Nc2ncnc3ccccc23)cc1 was read as ELG1 genotox 14%, SMN2 splice up 11µM*, FLuc modulator 15µM*, NPC1 prom act 3.2µM* and Rab9 promoter act 2.8µM*.
For O=C(NCCCn1ccnc1)c1cn(-c2ccccc2)nc1-c1ccccc1 the results were SMN2 splice up 6% and FLuc modulator 12µM*.
CCC1=C2CC[C@H]3C(=O)N(c4ccccc4)C(=O)[C@H]3[C@H]2[C@@]2(C)C(=O)N(CC(=O)OC)C(=O)N2C1=O was read as SMN2 splice up -3%.
For O=C(NCCc1nc2ccccc2[nH]1)Nc1ccccc1 the results were ELG1 genotox 0%, SMN2 splice up -12%, FLuc modulator 0%, NPC1 prom act 4% and Rab9 promoter act 2%.
`CC(=O)N(C)c1ccc(NS(=O)(=O)c2cccc3nsnc23)cc1` gave ELG1 genotox 1%, FLuc modulator -2%, NPC1 prom act -4% and Rab9 promoter act -3%.
`O=C(c1cccs1)c1cn(CCOc2ccccc2Cl)c2ccccc12` gave SMN2 splice up -6% and FLuc modulator -1%.
COc1ccc(CN=C(C)c2c(C(F)(F)F)[nH]n(-c3nc4ccccc4s3)c2=O)cc1 was read as ELG1 genotox 15µM*, SMN2 splice up -22%, FLuc modulator 6.7µM*, NPC1 prom act inconclusive and Rab9 promoter act 4µM*.
COc1ccc2c(c1)CCc1c-2n[nH]c1C(=O)NCCC(C)C was read as ELG1 genotox 2.6µM*, FLuc modulator 1.3µM*, NPC1 prom act 1µM* and Rab9 promoter act 0.79µM*.
For Cc1cccn2cc(-c3ccc4c(c3)NC(=O)CO4)nc12 the results were ELG1 genotox 11%, FLuc modulator 11µM*, NPC1 prom act 25% and Rab9 promoter act inconclusive.

Assay outcomes: PubChem BioAssay, National Center for Advancing Translational Sciences (NCATS)
